Results: ChEMBL document CHEMBL4513216, “Probing the Open Global Health Chemical Diversity Library for Multistage-Active Starting Points for Next-Generation Antimalarials” (ACS Infect Dis, 2020)
The campaign covered roughly 69,000 compounds. About 8,600 (12%) showed an effect of 50% or more. Only a selection was taken, and strong results are over-represented in it overall.

tested on: Plasmodium berghei; assay: Screen against P. berghei liver stage (PbLuc), transformed with Luciferase, at 10uM; type: functional, HepG2; conditions: tested at 10 uM

| SMILES | INHIBITION |
| --- | --- |
| CN1CCc2c(C#N)c(NCc3ccncc3)n3cnnc3c2C1 | 10.1% |
| C=c1ccoc1=C1NN=C(CNCC2CCCN2c2cccnn2)O1 (centres undefined) | 18.5% |
| Cc1ccc(CN2CCC3(CCN(c4cnn(C)c4)C3=O)C2)s1 (centres undefined) | 1.94% |
| Cc1ccc(N2CC[C@H]3OCC[C@@]3(C(=O)NC(C)C)C2)nn1 | 35.1% |
| c1cnc(N2Cc3nccn3CC(COc3cccnc3)C2)nc1 (centres undefined) | -13.2% |
| CNC(=O)c1ccnc(N2CCCC(COc3cccc(C)c3)C2)c1 (centres undefined) | 47.2% |
| O=C(Nc1ccccn1)c1ccc(F)c(S(=O)(=O)NC2CC2)c1 | 4.34% |
| Cc1ccnc(OC[C@@]23CCO[C@@H]2CCN(c2ncc(F)cn2)C3)n1 | 16.9% |
| CCC1CCCN(Cc2nc(N)c3ccccc3n2)C1 (centres undefined) | 36.75% |
| Cc1nc(CN2C[C@@H]3CN(C(=O)c4ccoc4C)C[C@@H]3C2)cs1 | 1.48% |
| CCc1cc(C(=O)N2CC[C@@H](c3ccc4c(c3)OCO4)[C@H](O)C2)ccn1 | 26.5% |
| Cc1nc(CN2C(=O)CCC23CCN(Cc2ccco2)CC3)cs1 | 3.17% |
| O=C1CC(NCc2ccncc2)CN1CCc1cccc(Cl)c1 (centres undefined) | 44.8% |
| COc1cccc(C(=O)C2CCCN(c3cc(C#N)ccn3)C2)c1 (centres undefined) | 59.4% |
| O=C(c1cnccn1)N1CCc2c(COCC3CC3)cncc2C1 | 39.2% |
| CCn1cncc1C1CC(=O)Nc2c1c(C)nn2-c1ccc(C)cc1 (centres undefined) | 42% |
| Cc1ncsc1C(=O)N(C)Cc1ccsc1 | -23.955% |
| CCN(CC)C(=O)c1nc2c(s1)CCN(C(=O)Nc1ccccc1)CC2 | 58.3% |
| Cc1nn(C)cc1CN1CCCC1c1cccc(Nc2nccs2)n1 (centres undefined) | 23.25% |
| NC(=O)CN1CCCC(C(=O)N2CCC(Oc3ncccn3)CC2)C1 (centres undefined) | 27.6% |
| Cc1cnc(N2CCCC3(CCOCC3)C2)nc1 | -22.1% |
| COCCn1ccc2c(C(=O)NC(C)C)cccc21 | 1.8% |

| SMILES | INHIBITION |
| --- | --- |
| Cc1nc2cc(C(=O)N(CCC#N)CC3CCCO3)ccc2[nH]1 (centres undefined) | -0.371% |
| CCN(CC)S(=O)(=O)N1CCCC1c1cccc(Nc2ncc(C)s2)n1 (centres undefined) | 76.1% |
| CC[C@H](C)[C@H](NC(=O)c1ccccc1-n1cnnn1)C(=O)OC | -14.2% |
| O=C(Nc1ccc(Cn2cccn2)cc1)N1CCC2(CC1)OCCO2 | 41% |
| Cc1nc(NCC23CCCN2CCC3)cc(C2CCCNC2)n1 (centres undefined) | -71.1% |
| Cn1cnc(S(=O)(=O)N2CC3(CCN(Cc4ccncc4)C3)C2)c1 | 21.3% |
| CC(C)c1cc(C(=O)N[C@@H]2CC[C@@H](Oc3ccccc3)[C@@H]2O)on1 | -10.955% |
| O=C(NCc1cccnc1)C1=NOC2(CCCN(CCO)C2)C1 (centres undefined) | 60.1% |
| CC(C)C(C)(CNC(=O)OC(C)(C)C)NC(=O)c1cnccn1 (centres undefined) | 0.705% |
| CC[S+](CC)[c-]1c(=O)[nH]c(=O)n(CCc2ccc(F)cc2)c1=O | -17.6% |
| Cc1nnc(SCC(=O)NCC(c2ccccc2Cl)N(C)C)s1 (centres undefined) | -18.5% |
| COCc1nc(C(=O)NS(=O)(=O)c2cc(Br)ccc2C)cs1 | 8.55% |
| CCn1cc(-c2n[nH]c(=O)n2-c2ccc(OC)c(OC)c2)c(C)n1 | 41.4% |
| CC(=O)N1CCOC(c2cncc(CCC(=O)N(C)C)n2)C1 (centres undefined) | -6.73% |
| Cc1occc1C(=O)N1CCC2(CCN(Cc3cccs3)C2)CC1 | -33.9% |
| Cc1ncsc1CN1C[C@@H]2COC[C@]2(C(=O)NC(C)C)C1 | 18.6% |
| CN1CCc2c(C#N)c(NCCCO)n3cnnc3c2C1 | 32.5% |
| CCC1CCCCN1C(=O)CCn1cnc2sccc2c1=O (centres undefined) | 25.4% |
| COc1ccc(F)cc1C(=O)C1CCCN(Cc2ccc(C)s2)C1 (centres undefined) | 43.9% |
| COc1ccccc1C(O)CNC(=O)NCc1cc[nH]n1 (centres undefined) | 26.4% |
| CCc1[nH]c2c(CNc3cc(C)nc(NC)n3)cc(C)cc2c1C | 87.9% |
| Cc1nc(C)c(CN2CCOC(CNc3cccnn3)C2)s1 (centres undefined) | 41.5% |

| SMILES | INHIBITION |
| --- | --- |
| Cc1ccc(F)c2c1CCCN2Cc1cc(=O)n(C)c(=O)n1C | 38.8% |
| COc1ccccc1OCC(=O)NS(=O)(=O)c1cccnc1 | 29.8% |
| CSc1ccccc1C(=O)N1C[C@@H]2CC[C@H]1CN(C(=O)C1CCC1)C2 | 9.41% |
| O=C(NCc1cncc2c1CCN(C1CCOCC1)C2)c1ccco1 | 61.3% |
| c1cc(CN2CCC(c3ccc4c(c3)OCO4)CC2)ccn1 | 12.515% |
| CC(C)CCS(=O)(=O)N1CCCC(c2nncn2C(C)C)C1 (centres undefined) | 44.9% |
| CNC(=O)C1CCCCN1C(=O)CCn1cnc2sccc2c1=O (centres undefined) | 52.6% |
| Cc1nccn1CCC1CCN(C(=O)C2CC3(CCNCC3)CN2)CC1 (centres undefined) | 33.9% |
| CCOc1ccc(C(=O)N2CCN(c3nccn3C)CC2)cc1 | 14.3% |
| O=C1CN(Cc2occc2C(=O)NCCc2ccc(F)cc2)CCN1 | 8.41% |
| Cc1csc(CCNC(=O)C2CCOC2)n1 (centres undefined) | 8.08% |
| Cc1noc(C)c1CCC(=O)N1CCCN(C)CC1 | 1.7% |
| CC(C)n1ccc2ccc(C(=O)NC3CN4CCC3CC4)cc21 (centres undefined) | 58.2% |
| CN(Cc1ncc(-c2ccccc2)o1)C1CCCN(c2cccnn2)C1 (centres undefined) | 43.2% |
| O=C(c1ccc(S(=O)(=O)NCCc2ccncc2)cc1)N1CCCC1 | 57.6% |
| CCc1[nH]c2c(CNc3cncc(C(=O)N(C)C)n3)cc(C)cc2c1C | 14.3% |
| COc1cc(N2CCCC(CO)(Cc3ccccc3F)C2)ncn1 (centres undefined) | 84.9% |
| CC(=O)N1CCN(c2cc(C3CCNCC3)ccn2)CC1 | 7.19% |
| CC(=O)NCC1CN(c2ccc3c(Cl)ccnc3c2F)CCO1 (centres undefined) | 23.8% |
| Cc1nccc(C(=O)N2CCCC2c2c(C)nn(C)c2C)n1 (centres undefined) | 7.08% |
| CC(C)(C)c1nc(CC(=O)NCCC(=O)Nc2ccncc2)cs1 | 45.4% |
| CC(C)CN1CCC2(CCN(CC3CC3)CC2)C1=O | -7.24% |

| SMILES | INHIBITION |
| --- | --- |
| CN(C)c1nc(N)nc(CN2CCC(c3ccccc3)CC2)n1 | 67.8% |
| COCCc1noc(CNC2CCCN(c3cccnn3)C2)n1 (centres undefined) | 21.8% |
| CNc1nc(C(=O)N2CCN(c3cc(C)nc(C)c3)CC2)cs1 | 34.9% |
| O=C(c1cc(-n2cccn2)ccc1Cl)N1CCCC(N2CCCC2)C1 (centres undefined) | 14.6% |
| CS(=O)(=O)NC(=O)c1ccn(-c2cccc(Br)c2)n1 | 16.3% |
| Cc1nc(COc2ccc(CNCCn3cccn3)cc2)cs1 | 88.5% |
| Cn1ccc(CN2CCC(c3ccccc3)CC2)cc1=O | 38% |
| COCCN1CCN(CCCS(=O)(=O)N(C)C)CC1C (centres undefined) | 66.7% |
| CNC(=O)C1Cn2ccnc2C2(CCN(Cc3cccs3)CC2)O1 (centres undefined) | 46.2% |
| COc1ccc(C(=O)N2CCCC(C)C2)cc1F (centres undefined) | 28.5% |
| CCOCc1cncc2c1CCN(C(=O)c1cscn1)C2 | 62% |
| COCCn1ccc2c(C(=O)O)cccc21 | 17.7% |
| Fc1cnc(N2CC3(CCN(CC4CC4)C3)C2)nc1 | -81.2% |
| CCOC1Sc2nnc(C)n2N=C1c1ccc(Br)cc1 (centres undefined) | 18.2% |
| O=C1NCCO[C@H]2CN(C(=O)Cc3cccs3)CC[C@@H]12 | 14% |
| c1cnnc(N2CCCC(NCc3nnc(-c4ccco4)o3)C2)c1 (centres undefined) | 31.8% |
| Cc1ccccc1C(N)c1ccncc1 (centres undefined) | -1.38% |
| O=C(NCc1ccco1)N1CCC(n2cc(-c3ccccn3)nn2)CC1 | 65.6% |
| O=C(NCc1nnc2n1CCCCC2)N1CCc2ccccc2C1 | 41.2% |
| CC(C)CCN1CCC2(CNS(=O)(=O)c3cccnc3O2)C1 (centres undefined) | 67.3% |
| CNc1nc(C(=O)N2CCN(c3ccc(Cl)c(Cl)c3)CC2)cs1 | 86.6% |
| O=C1CN(c2ccc(CNC(=O)NCC3CCOC3)cc2)CCN1 (centres undefined) | 0.411% |

| SMILES | INHIBITION |
| --- | --- |
| NC(=O)C1CCN(C(=O)NC2CCc3cc(F)ccc32)CC1 (centres undefined) | 17% |
| CCOCc1ccc(CNc2nc(OC)ncc2Cl)cc1 | 35.4% |
| COc1cc(F)ccc1CC(=O)N1CC[C@H]2C(=O)NCCO[C@H]2C1 | 52.1% |
| CCOc1cccc2c1OCC(=O)N(c1ccc3c(c1)OCCO3)C2 | 56.5% |
| Cc1c2nnn(CC(=O)N(C)C)c(=O)c2nn1C | 69.4% |
| O=C(CC1CC2(CCN(CC3CC3)CC2)Oc2ccccc21)NC1CC1 (centres undefined) | 7.5% |
| Cn1c2ccc(F)cc2c2ncn(CCCN(CCO)CCO)c(=O)c21 | 24.7% |
| Cc1nc(C(=O)N2CCCC2c2noc(C)n2)c[nH]1 (centres undefined) | 0.914% |
| CCC(CNC(=O)Nc1cnn(CC)c1)N1CCCC1 (centres undefined) | 39.5% |
| Cc1ccc(S(=O)(=O)Nc2c(C)nn(C)c2C)cc1C | 45.7% |
| COc1ccc(C(=O)C2CCCN(Cc3cccc(F)c3)C2)c(OC)c1 (centres undefined) | 76.9% |
| COCC1CN(c2ccc3c(Cl)ccnc3c2F)CCO1 (centres undefined) | 84.2% |
| CN1CCc2c(C#N)c(NCc3ccco3)n3cnnc3c2C1 | 19.7% |
| CCC(C(=O)Nc1ccc2nc(C)oc2c1)N1CCCC1=O (centres undefined) | 71.2% |
| Cc1noc(CCNC(=O)NCc2ccc(N3CCCCC3)cc2)n1 | -95.7% |
| CCn1c(SCC(=O)N2CCOCC2)nc2cc(C)[nH]c2c1=O | 2.69% |
| Nc1cc(N2CCCC(CO)(Cc3ccccc3F)C2)nc(N)n1 (centres undefined) | 75.1% |
| NC(=O)NC(CC(=O)NCCc1cccc(F)c1)c1ccccc1 (centres undefined) | 20.5% |
| CN(Cc1ccccc1Br)C(=O)Cn1nc(-c2ccc(F)cc2)oc1=O | 26.8% |
| Cc1cnc(C(=O)N2CCCCC2c2nc(C)cs2)cn1 (centres undefined) | -16% |
| CC(C)(C)c1n[nH]cc1CNC1CCC(O)CC1 (centres undefined) | 5.87% |
